“And” between values parts separate entries of the source, which are not always exact repeats. Equal values may be shown once. Inconclusive results are not listed. A structure can be active in one record and inactive in another. The source made the active and inactive calls. Unless noted, calls come from the whole dose curve; as a rule, active = well fitted curve in the direction sought with a large enough effect in the repeat runs; inconclusive = weak or mixed curves; inactive = no such curve, though single readings can be large; an effect the other way counts as inactive or inconclusive.

A short description of assay [1]: qHTS assay for small molecules that induce genotoxicity in human embryonic kidney cells expressing luciferase-tagged ATAD5 (AID 651632). Note: nearly all actives have a fitted effect of over 15% in size. In outline: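 Cells were seeded at 2,000 per well, dosed with compound, and incubated 16 hr at 37C in 5% CO2. Luciferase activity was then quantified after a 30 min room-temperature incubation with Amplite.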
Background: qHTS replaces the single test concentration by a dilution series.

Assay [2] in a line: qHTS assay for small molecule disruptors of the mitochondrial membrane potential - cell viability (AID 720634; calls by dose curve; note: nearly all actives have a fitted effect of over 20% in size; note: potency is the fitted concentration of half-maximal effect). In a few lines: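 Cytotoxicity was measured by ATP quantitation in HepG2 wells that had first been treated with compound for 1 hr and stained with m-MPI dye; CellTiter-Glo incubation was 30 min at room temperature.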
The nature of assay [3]: qHTS assay for small molecule disruptors of the mitochondrial membrane potential (AID 720635). Note: potency is the fitted concentration of half-maximal effect. In outline:
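HepG2 cells exposed to compound 1 hr at 37C, then Mito-MPS dye 30 min. Ratio read of aggregate (540/590 nm) versus monomer (490/535 nm) fluorescence.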

The nature of assay [4]: qHTS assay to test for compound auto fluorescence at 590 nm (red) in HepG2 cells (AID 720674). In outline: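 Fluorescence at 590 nm emission following 540 nm excitation was recorded from HepG2 wells one hour after compound transfer, with DMSO-only wells as vehicle and Rose Bengal sodium equivalency as the scale.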
Assay [5] in a line: qHTS assay to test for compound auto fluorescence at 535 nm (green) in HepG2 cells (AID 720675).
A short description of assay [6]: qHTS assay to test for compound auto fluorescence at 590 nm (red) in HEK293 cells (AID 720679). In a few lines: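 Using HEK293 cells at 2,000 per well, the screen added 23 nL of each compound after cell attachment and incubated overnight (37C, 5% CO2). The plate reader then captured red-label fluorescence, Ex/Em 540/590nm.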
Assay [7] is described as follows: qHTS assay to test for compound auto fluorescence at 535 nm (green) in HEK293 cells (AID 720680).
Assay [8] can be described thus: qHTS assay to test for compound auto fluorescence at 460 nm (blue) in HEK293 cell free culture (AID 720681). In outline: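 Compounds were added to cell-free DMEM with 10% FBS and fluorescence read directly. The blue channel used 405 nm excitation and 460 nm emission, with triamterene as the reference fluorophore.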
The nature of assay [9]: qHTS assay to test for compound auto fluorescence at 535 nm (green) in HEK293 cell free culture (AID 720682). In outline: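 Compounds were pin-transferred into cell-free DMEM with 10% FBS, and green fluorescence was read at excitation 485 nm and emission 535 nm. Intensities were expressed as fluorescein-equivalent values.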
Assay [10] in a line: qHTS assay to test for compound auto fluorescence at 590 nm (red) in HEK293 cell free culture (AID 720683). In a few lines:
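Cell-free wells of DMEM with 10% FBS received compound, and intrinsic fluorescence was read at excitation/emission 540/590 nm. Values expressed as equivalence to Rose Bengal sodium.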

A short description of assay [11]: qHTS assay to test for compound auto fluorescence at 590 nm (red) in HepG2 cell free culture (AID 720684). In outline: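 Auto fluorescence equivalency versus Rose Bengal sodium, red channel Ex/Em 540/590 nm; compounds in cell-free MEM/10% FBS; DMSO vehicle control.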
A short description of assay [12]: qHTS assay to test for compound auto fluorescence at 460 nm (blue) in HepG2 cell free culture (AID 720685). In a few lines: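 Cell-free plates of MEM plus 10% FBS received 23 nL compound or DMSO vehicle; blue-channel (405/460 nm) intensity scored against triamterene as reference fluorophore.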
The nature of assay [13]: qHTS assay to test for compound auto fluorescence at 535 nm (green) in HepG2 cell free culture (AID 720686).
Assay [14] is described as follows: qHTS assay to test for compound auto fluorescence at 460 nm (blue) in HepG2 cells (AID 720687). In a few lines: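 HepG2 cells in MEM with 10% FBS, attached overnight at 37 C, were exposed to compound or DMSO for 1 hr at 37 C, 5% CO2. Blue fluorescence was read at 405/460 nm, with triamterene as reference fluorophore.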
Assay [15] in a line: qHTS assay for small molecule agonists of the p53 signaling pathway - cell viability (AID 651633; calls by dose curve; note: nearly all actives have a fitted effect of over 30% in size; note: potency is the fitted concentration of half-maximal effect). In a few lines:
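p53RE-bla cells were treated with compound for 16 hours at 37 C. Cytotoxicity was then measured as CellTiter-Glo luminescence after 30 min at room temperature.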

The nature of assay [16]: qHTS assay to test for compound auto fluorescence at 460 nm (blue) in HEK293 cells (AID 720678). In a few lines:
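Measured: blue fluorescence (Ex 405/Em 460 nm) of compound-treated HEK293 cells, incubated overnight at 37C with 5% CO2 and scaled to triamterene equivalents.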

The target of assay [17] is Glucocorticoid receptor (Homo sapiens) (UniProt P04150). As to the kind of experiment: qHTS assay to identify small molecule agonists of the glucocorticoid receptor (GR) signaling pathway (AID 720691; active = well fitted activation curve with a large enough effect in the signal ratio in the repeat runs, not every such curve was filed as active; the % refers to the signal ratio). In a few lines: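 Steps: seed GR-bla HeLa cells, incubate 4 h at 37 C/5% CO2; pin-transfer DMSO-dissolved compounds; incubate 18 h at 37 C; add LiveBLAzer B/G FRET substrate; after 2 h at room temperature, measure fluorescence.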
Sequence of Glucocorticoid receptor (Homo sapiens) (P04150 whole entry, looked up): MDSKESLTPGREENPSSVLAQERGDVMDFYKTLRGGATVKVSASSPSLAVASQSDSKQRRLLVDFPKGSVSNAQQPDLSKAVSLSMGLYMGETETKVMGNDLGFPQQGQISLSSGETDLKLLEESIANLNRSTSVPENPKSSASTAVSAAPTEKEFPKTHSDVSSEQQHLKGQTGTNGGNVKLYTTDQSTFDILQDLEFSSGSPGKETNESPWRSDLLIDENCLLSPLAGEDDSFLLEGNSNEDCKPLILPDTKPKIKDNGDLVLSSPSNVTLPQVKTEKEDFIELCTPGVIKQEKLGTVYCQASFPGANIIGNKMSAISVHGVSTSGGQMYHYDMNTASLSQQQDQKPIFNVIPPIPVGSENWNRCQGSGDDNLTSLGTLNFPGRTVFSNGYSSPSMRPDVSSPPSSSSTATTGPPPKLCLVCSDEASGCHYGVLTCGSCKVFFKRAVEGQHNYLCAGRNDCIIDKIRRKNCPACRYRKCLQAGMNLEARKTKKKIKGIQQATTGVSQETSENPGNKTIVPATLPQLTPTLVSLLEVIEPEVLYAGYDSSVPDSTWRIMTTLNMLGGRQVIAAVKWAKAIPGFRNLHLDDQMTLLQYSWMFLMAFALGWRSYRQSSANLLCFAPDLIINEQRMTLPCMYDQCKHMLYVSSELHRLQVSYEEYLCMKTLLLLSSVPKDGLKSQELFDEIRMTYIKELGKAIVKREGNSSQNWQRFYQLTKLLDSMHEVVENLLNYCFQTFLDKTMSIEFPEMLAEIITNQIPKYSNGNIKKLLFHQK

Assay [18] shares this target. The assay can be described thus: qHTS assay to identify small molecule antagonists of the glucocorticoid receptor (GR) signaling pathway (AID 720692; active = well fitted inhibition curve with a large enough effect in the signal ratio in the repeat runs, not every such curve was filed as active; the % refers to the signal ratio; note: potency is the fitted concentration of half-maximal effect). In a few lines:
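Antagonism was scored as loss of dexamethasone-driven (5 nM final) reporter signal in HeLa cells bearing a glucocorticoid response element–beta-lactamase construct, after 18 h compound exposure at 37 C and 2 h FRET substrate loading.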

Assay [19] in a line: qHTS assay for small molecules that induce genotoxicity in human embryonic kidney cells expressing luciferase-tagged ATAD5 - cell viability (AID 651634; calls by dose curve; note: nearly all actives have a fitted effect of over 25% in size; note: potency is the fitted concentration of half-maximal effect). In outline:
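Cells (HEK293T, luciferase-tagged ATAD5) are seeded at 2,000 per well, dosed with compound or DMSO vehicle, and incubated 15.5 hr at 37C and 5% CO2. CellTiter-Fluor is added for 30 min before fluorescence is measured.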

Consider `O=C1CC2(CCCC2)CC(=O)N1CCCCN1CCN(c2ncccn2)CC1`, for which the Potency entry in [1], in [2], in [5], in [7], in [8] and in assay [9] was “inactive” in each case. In addition, the Potency entry in assay [12], in [13] and in assay [14] was “inactive” each time. Further, the Potency result in assay [3] is “inactive and 30.6 µM (active)”. The outcome in assay [4], in [6], in assay [10] and in assay [11] was inactive.
With `O=C(O)c1cccc(C(=O)O)c1`, the Potency entry in [15], in assay [2], in assay [3], in assay [5], in [16] and in [7] was “inactive” in each case. In addition, the Potency entry in assay [8], in [9], in assay [13], in assay [17] and in assay [18] was “inactive” in each case. For the same compound, the compound was classed as inactive in assay [4], in assay [6], in assay [10] and in [11].
As for `CC(N)=O`, the Potency entry in [15], in assay [19], in assay [2], in [3], in assay [5] and in assay [7] was “inactive” in each case. Also, the Potency entry in [8], in [9], in assay [13], in assay [14], in assay [17] and in assay [18] was “inactive” throughout. Further, the result in assay [4], in [6], in assay [10] and in [11] was inactive.
Turning to `COC(=O)/C=C/c1ccccc1`, the Potency result in [15], in assay [19], in assay [2], in assay [5], in assay [7] and in [8] was “inactive” in each case. Further, the Potency result in [9], in assay [12], in assay [13], in assay [14], in [17] and in assay [18] was “inactive” in each case. For the same compound, the compound was called inactive in [4], in assay [6], in [10] and in assay [11].
In the case of `NNCCc1ccccc1`, the Potency result in [1], in [19], in assay [2], in [3], in [5] and in assay [16] was “inactive” each time. Besides, the Potency entry in [7], in assay [8], in assay [9], in assay [12], in assay [13] and in assay [17] was “inactive” in each case. Also, in assay [18], the Potency result is “inactive”. The outcome in [4], in assay [10] and in assay [11] was inactive.
As to `N[C@@H]1CONC1=O`, the Potency entry in assay [15], in [19], in assay [2], in assay [3], in assay [5] and in assay [16] was “inactive” each time. In addition, the Potency entry in assay [7], in assay [8], in assay [9], in [12], in assay [13] and in assay [17] was “inactive” each time. Besides, the result in [4], in [6] and in assay [10] was inactive.
In the case of `Cc1cc(OCCOCC[N+](C)(C)Cc2ccccc2)ccc1C(C)(C)CC(C)(C)C`, the Potency in assay [19] is 9.63 µM (active); in [2], 12.1 µM (active); in [3], 16.8 µM (active) and 3.05 µM (active). The result in assay [4], in assay [6], in [10] and in assay [11] was inactive. Further, the Potency entry in assay [5], in assay [7], in assay [8], in assay [9], in assay [12] and in [13] was “inactive” each time. For the same compound, in assay [14], the Potency entry is “inactive”.
In the case of `O=C1Nc2ccccc2C1(c1ccc(O)cc1)c1ccc(O)cc1`, the Potency entry in [1], in assay [19], in assay [2], in [5], in [7] and in assay [8] was “inactive” each time. The Potency entry in assay [9], in assay [12] and in assay [13] was “inactive” each time. Besides, the Potency in assay [3] is 13.7 µM (active). In addition, the call in [4], in [10] and in [11] was inactive.
As to `Nc1nc(=S)c2[nH]cnc2[nH]1`, the Potency result in [1], in assay [2], in assay [3], in assay [5], in assay [7] and in [8] was “inactive” throughout. The Potency entry in assay [9], in [13] and in assay [14] was “inactive” in each case. Further, the call in assay [4], in assay [6], in [10] and in assay [11] was inactive. The Potency in [18] was 23.9 µM (active) and 30.1 µM (active) and 43.6 µM (active).
Turning to `CCCOC(=O)c1cc(O)c(O)c(O)c1`, the Potency entry in [15], in assay [19], in assay [2], in [5], in [7] and in [8] was “inactive” in each case. For the same compound, the Potency result in assay [9], in [12], in [13], in assay [17] and in [18] was “inactive” each time. The Potency in [3] was 23.7 µM (active) and 48.3 µM (active) and 48.6 µM (active). Also, the outcome in assay [4], in assay [6] and in [10] was inactive.
`CCCCCCCCCCCCCC[P+](CCCC)(CCCC)CCCC`: the Potency entry in [1], in assay [5], in assay [16], in [7], in assay [8] and in assay [9] was “inactive” throughout. Further, the Potency entry in assay [13] and in assay [14] was “inactive” each time. The Potency in assay [15] is 24.2 µM (active) and 15.4 µM (active); in assay [2] it was 34.2 µM (active) and 24.3 µM (active); in assay [3] it was 542 nM (active) and 486 nM (active). In addition, the compound was called inactive in [4], in assay [10] and in assay [11].
Consider `O=C(Cl)c1cccc(C(=O)Cl)c1`, for which the Potency entry in assay [15], in assay [19], in assay [2], in assay [3], in assay [5] and in [7] was “inactive” throughout. Also, the Potency result in [8], in assay [9], in assay [12], in assay [13], in [17] and in assay [18] was “inactive” each time. For the same compound, the call in assay [4], in assay [6] and in assay [10] was inactive.
For the compound `CCN(CC)CCOc1ccc(/C(=C(\Cl)c2ccccc2)c2ccccc2)cc1`, in assay [15], the Potency is 29.8 µM (active) and 49.6 µM (active). Further, the Potency result in assay [19], in assay [2], in assay [5], in [7], in assay [8] and in assay [9] was “inactive” each time. In addition, the Potency result in assay [12], in assay [13] and in assay [14] was “inactive” each time. Moreover, the compound was classed as inactive in assay [4], in [6], in assay [10] and in assay [11].
